# Laboratory results: publication PMC2807882, “Conservation of DNA-binding specificity and oligomerisation properties within the p53 family”
# Tests used:
# Assay in all cases: fluorescence anisotropy competition titration; 25 mM sodium phosphate (purification buffer pH 7.2), 225 mM NaCl, 10% v/v glycerol, 5 mM DTT, 0.2 mg/mL BSA, 22 C; low values mean tight binding
# Details in all cases: protein: recombinant; tags: N-terminal 6xHis-lipoyl-TEV tag, cleaved; chain copies: 4; dsDNA, one strand shown
# Dmp53 = target: T1, Dmp53 (Drosophila melanogaster, UniProt Q9N6D8 1-385)
# T1 sequence: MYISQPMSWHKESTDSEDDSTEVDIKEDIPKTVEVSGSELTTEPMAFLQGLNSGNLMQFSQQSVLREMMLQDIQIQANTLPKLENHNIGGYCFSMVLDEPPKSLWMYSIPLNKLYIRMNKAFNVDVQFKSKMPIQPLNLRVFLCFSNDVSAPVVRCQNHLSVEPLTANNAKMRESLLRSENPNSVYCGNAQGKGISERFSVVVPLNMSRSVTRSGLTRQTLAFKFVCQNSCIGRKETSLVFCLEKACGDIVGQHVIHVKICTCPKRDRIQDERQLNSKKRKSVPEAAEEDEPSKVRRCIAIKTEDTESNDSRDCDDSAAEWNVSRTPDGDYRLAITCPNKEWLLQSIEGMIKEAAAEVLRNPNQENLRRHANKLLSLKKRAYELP
# Drp53 = target: T2, Drp53 (Danio rerio, UniProt P79734 1-373)
# T2 sequence: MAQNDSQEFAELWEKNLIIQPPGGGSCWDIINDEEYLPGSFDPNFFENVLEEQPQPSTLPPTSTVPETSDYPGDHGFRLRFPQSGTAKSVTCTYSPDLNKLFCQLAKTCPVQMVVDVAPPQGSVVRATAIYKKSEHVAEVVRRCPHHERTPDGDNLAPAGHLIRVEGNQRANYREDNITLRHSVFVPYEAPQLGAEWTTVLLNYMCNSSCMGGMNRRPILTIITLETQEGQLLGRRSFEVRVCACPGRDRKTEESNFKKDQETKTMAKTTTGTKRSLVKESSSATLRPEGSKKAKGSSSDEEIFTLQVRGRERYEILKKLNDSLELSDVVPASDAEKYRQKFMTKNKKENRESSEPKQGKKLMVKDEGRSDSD
# Hsp53 = Hsp53 (Homo sapiens, UniProt P04637 1-393)
# Xlp53 = Xlp53 (Xenopus laevis, UniProt Q7T1D0 1-362)
# ΔNp63α = target: T3, ΔNp63α (Homo sapiens, UniProt Q9H3D4-2 1-586)
# T3 sequence: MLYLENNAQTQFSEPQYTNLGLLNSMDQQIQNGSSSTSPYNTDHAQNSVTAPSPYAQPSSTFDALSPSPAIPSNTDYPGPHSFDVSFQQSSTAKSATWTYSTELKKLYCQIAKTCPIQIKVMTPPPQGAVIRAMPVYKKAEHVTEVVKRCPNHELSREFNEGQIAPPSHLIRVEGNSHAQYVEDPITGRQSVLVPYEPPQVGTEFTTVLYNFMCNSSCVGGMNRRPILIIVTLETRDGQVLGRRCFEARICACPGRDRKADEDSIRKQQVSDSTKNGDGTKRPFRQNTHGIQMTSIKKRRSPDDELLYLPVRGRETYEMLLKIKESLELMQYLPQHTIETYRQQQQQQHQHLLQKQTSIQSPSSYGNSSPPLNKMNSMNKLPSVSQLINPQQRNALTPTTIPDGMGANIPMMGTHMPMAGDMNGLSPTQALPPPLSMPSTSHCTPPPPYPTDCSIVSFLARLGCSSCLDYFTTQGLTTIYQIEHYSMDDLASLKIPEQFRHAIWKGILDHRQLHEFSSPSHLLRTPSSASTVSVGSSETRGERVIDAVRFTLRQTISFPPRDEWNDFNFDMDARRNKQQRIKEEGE
# ΔNp63β = target: T4, ΔNp63β (Homo sapiens, UniProt Q9H3D4-4 1-461)
# T4 sequence: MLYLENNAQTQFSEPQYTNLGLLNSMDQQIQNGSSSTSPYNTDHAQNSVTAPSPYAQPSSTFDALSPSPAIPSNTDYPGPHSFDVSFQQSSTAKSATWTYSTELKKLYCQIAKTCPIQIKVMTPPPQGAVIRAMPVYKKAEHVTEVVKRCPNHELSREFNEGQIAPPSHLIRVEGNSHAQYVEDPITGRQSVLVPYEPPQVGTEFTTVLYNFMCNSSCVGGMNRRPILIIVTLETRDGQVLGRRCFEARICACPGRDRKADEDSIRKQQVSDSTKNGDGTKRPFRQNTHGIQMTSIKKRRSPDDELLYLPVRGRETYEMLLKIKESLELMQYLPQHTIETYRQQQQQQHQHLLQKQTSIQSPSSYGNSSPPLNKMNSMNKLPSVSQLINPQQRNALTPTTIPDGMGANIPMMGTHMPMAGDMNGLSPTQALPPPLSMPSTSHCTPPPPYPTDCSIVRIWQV
# ΔNp63γ = target: T5, ΔNp63γ (Homo sapiens, UniProt Q9H3D4-6 1-393)
# T5 sequence: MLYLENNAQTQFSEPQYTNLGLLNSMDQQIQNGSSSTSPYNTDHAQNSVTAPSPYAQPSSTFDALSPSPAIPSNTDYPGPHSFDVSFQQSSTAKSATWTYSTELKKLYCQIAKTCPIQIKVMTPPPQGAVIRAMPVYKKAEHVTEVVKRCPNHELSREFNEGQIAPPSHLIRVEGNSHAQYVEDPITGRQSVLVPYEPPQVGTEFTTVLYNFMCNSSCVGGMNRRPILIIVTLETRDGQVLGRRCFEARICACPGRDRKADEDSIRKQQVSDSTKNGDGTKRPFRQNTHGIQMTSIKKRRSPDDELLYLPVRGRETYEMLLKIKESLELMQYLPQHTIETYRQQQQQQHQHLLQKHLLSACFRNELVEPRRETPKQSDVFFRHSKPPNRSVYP
# ΔNp73β = target: T6, ΔNp73β (Homo sapiens, UniProt O15350-9 1-450)
# T6 sequence: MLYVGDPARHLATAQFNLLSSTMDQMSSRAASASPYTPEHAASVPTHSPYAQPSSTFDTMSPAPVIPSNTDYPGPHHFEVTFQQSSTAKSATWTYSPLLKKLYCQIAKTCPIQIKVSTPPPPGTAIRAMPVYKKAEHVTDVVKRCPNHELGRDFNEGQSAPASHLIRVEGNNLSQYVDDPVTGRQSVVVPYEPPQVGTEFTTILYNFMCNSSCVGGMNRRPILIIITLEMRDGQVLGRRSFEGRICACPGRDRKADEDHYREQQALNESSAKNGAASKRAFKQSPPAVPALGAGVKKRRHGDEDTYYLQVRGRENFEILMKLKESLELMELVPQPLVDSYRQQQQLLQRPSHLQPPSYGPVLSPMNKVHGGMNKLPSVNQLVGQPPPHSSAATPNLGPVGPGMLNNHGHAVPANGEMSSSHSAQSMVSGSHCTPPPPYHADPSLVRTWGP
# Mmp53 = Mmp53 (Mus musculus, UniProt P02340 1-390)
# p73CT = target: T7, p73CT (Homo sapiens, UniProt O15350 104-383)
# T7 sequence: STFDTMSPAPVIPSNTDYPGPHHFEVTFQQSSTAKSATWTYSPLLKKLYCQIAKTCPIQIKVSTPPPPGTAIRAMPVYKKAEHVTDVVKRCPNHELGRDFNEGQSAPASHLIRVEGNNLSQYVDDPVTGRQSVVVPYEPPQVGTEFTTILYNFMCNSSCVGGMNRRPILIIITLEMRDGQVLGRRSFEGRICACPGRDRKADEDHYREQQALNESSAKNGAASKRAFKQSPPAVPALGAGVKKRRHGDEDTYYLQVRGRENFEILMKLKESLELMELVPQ
# Mmp53, sequence (P02340 whole entry): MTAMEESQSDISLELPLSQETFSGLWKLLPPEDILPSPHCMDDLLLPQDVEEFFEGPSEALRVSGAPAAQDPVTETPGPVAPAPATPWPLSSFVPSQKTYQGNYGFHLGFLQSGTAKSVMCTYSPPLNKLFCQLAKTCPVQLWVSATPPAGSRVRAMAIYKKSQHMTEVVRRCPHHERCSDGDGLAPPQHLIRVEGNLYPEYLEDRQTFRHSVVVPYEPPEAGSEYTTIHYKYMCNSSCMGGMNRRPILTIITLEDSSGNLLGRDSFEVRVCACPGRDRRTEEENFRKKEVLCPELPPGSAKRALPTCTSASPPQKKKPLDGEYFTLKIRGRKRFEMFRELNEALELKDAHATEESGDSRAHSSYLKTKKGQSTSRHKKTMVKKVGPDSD
# Hsp53, sequence (P04637 whole entry): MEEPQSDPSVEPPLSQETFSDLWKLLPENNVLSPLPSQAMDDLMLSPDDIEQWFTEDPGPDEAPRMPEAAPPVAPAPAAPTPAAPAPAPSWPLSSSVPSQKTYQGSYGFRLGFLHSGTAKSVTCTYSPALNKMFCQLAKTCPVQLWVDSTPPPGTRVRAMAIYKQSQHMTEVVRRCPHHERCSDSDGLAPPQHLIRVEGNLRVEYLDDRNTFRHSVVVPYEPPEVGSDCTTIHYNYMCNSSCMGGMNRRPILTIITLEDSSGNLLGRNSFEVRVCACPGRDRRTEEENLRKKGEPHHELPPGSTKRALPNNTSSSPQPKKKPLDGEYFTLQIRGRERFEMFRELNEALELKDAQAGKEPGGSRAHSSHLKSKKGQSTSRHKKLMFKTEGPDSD
# Xlp53, sequence (Q7T1D0 entry or part of it): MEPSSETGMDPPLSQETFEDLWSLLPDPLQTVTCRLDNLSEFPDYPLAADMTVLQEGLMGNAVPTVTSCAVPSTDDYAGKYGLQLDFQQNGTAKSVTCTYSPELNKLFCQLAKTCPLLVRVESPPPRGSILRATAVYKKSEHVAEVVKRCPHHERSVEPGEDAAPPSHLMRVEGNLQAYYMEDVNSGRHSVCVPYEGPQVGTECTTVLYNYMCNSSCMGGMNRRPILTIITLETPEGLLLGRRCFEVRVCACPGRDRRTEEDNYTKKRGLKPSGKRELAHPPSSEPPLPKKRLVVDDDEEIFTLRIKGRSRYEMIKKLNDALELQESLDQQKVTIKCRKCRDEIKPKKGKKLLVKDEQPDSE
Sequence,binding signal (Dmp53) [delta log10 Kd],binding signal (Drp53) [delta log10 Kd],binding signal (Hsp53) [delta log10 Kd],binding signal (Xlp53) [delta log10 Kd],binding signal (ΔNp63α) [delta log10 Kd],binding signal (ΔNp63β) [delta log10 Kd],binding signal (ΔNp63γ) [delta log10 Kd],binding signal (ΔNp73β) [delta log10 Kd],binding signal (Mmp53) [delta log10 Kd],binding signal (p73CT) [delta log10 Kd]
CGCGGACTTGTCCGGACATGTCCCGC,0.36,0.3,0.14,0.16,0.06,0.27,0.41,0.36,0.24,0.45
CGCGGACATGTCGGGACATGTCCCGC,0.02,0.19,0.27,0.22,0.11,0.11,0.1,0.17,0.24,0.17
CGCGGACAGGTCCGGACATGTCCCGC,0.35,0.65,0.36,0.41,0.17,0.43,0.43,0.49,0.4,0.41
CGCGGACATGTACGGACATGTCCCGC,0.07,0.39,0.34,0.35,0.15,0.29,0.32,0.4,0.27,0.36
CGCGGAGATGTCCGGACATGTCCCGC,1.2,0.95,0.74,1.07,0.84,1.29,1.19,1.32,0.4,1.18
CGCGCACATGTCCGGACATGTCCCGC,0.21,0.41,0.37,0.27,0.15,0.36,0.37,0.44,0.28,0.39
CGCGGACATGTGCGGACATGTCCCGC,0.23,0.54,0.49,0.57,0.3,0.46,0.49,0.65,0.36,0.53
